Source: PubChem BioAssay AID540345 (The Scripps Research Institute Molecular Screening Center, 2011)
Calls of active or inactive are those of the source. How the calls were made is not given here.

System: Potassium Channel [KATP]
Test: off-target binding and CYP inhibition panel, profiling panel, selectivity assay for GPR7 antagonist project, biochemical, Ricerca HitProfilingScreen, CYP450, set 2 (AID 540345)
Settings: Ricerca radioligand binding/CYP panel, at 10 µM, active compounds read high

COc1ccc(Oc2c(Cl)cnn(C3c4ccccc4-c4ccccc43)c2=O)cc1
inhibition: -5% (inactive)
